Reference: the supplement of paper PMC10338343
± gives the standard deviation.

Assays:
[1] = tested on: MILI (PIWIL2) piRISC loaded with piRNA #1 (26 nt); assay: pre-steady-state target cleavage rate (min^-1); guide: piRNA #1 5'p-UGAGGUAGUAGGUUGUAUAGUAUCCA; higher = faster piRNA-guided slicing of the target; conditions: auxiliary factor: 500 nM mouse GTSF1;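 also: 1 nM active piRISC with 0.1 nM target library at 33 °C single turnover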
Summary of the method: (§1)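 A burst-and-steady-state fit was used to obtain the pre-steady-state cleavage rate. The input data were sequencing reads of uncleaved targets, normalised to depth and to weakly complementary targets, from a […] transcribed, DNA-blocked target RNA library mixed with 1 nM active affinity-purified piRISC holding one synthetic guide, with or without 500 nM GTSF1 partner protein, in HEPES–potassium acetate buffer at 33 °C for 0–8 or 0–960 min. Three trials were pooled and k3 was capped at 0.0001 min^-1.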

[2] = tested on: EfPiwi piRISC loaded with piRNA #1 (26 nt); assay: pre-steady-state target cleavage rate (min^-1); auxiliary factor: 500 nM Ephydatia muelleri Gtsf1; guide: piRNA #1 5'p-UGAGGUAGUAGGUUGUAUAGUAUCCA; MIWI and MILI are mouse PIWI proteins and EfPiwi is from a freshwater sponge; tags in brackets are library labels; higher = faster piRNA-guided slicing of the target
Summary of the method: as §1

Row | Sequence | pre-steady-state target cleavage rate [1] | pre-steady-state target cleavage rate [2]
1 | GGAGACCAUAGUUUACAACCUACUACCUCA | 0.0547 ± 0.0081 | 0.0227 ± 0.0096
2 | GGAGACCAUAGUAUACAACCUACUAGCUCA | 0.0143 ± 0.0053 | 0.00326 ± 0.0032
3 | GGAGACGAUACUGUACAACCUACUACCUCA | 0.169 ± 0.018 | 0.0777 ± 0.025
4 | GGAGACCUUACUCAUACAACCUACUACCUCA | 0.122 ± 0.016 | 0.00389 ± 0.0032
5 | GGAGAGGAUACGAUACAACCUACUACCUCA | 0.166 ± 0.011 | 0.00899 ± 0.0037
6 | GGAGACCUUACUCUACAACCUACUACCUCA | 0.202 ± 0.02 | 0.0532 ± 0.019
7 | GGAGACCUAACUAUUACAACCUACUACCUCA | 0.099 ± 0.023 | 0.0205 ± 0.0091
8 | GGAGACGAUACUAUACAACCUCUACCUCA | 0.0213 ± 0.0044 | 0.00608 ± 0.0025
9 | GGAGAGGUAACUAUACAACCUACUACCUCA | 0.103 ± 0.015 | 0.00695 ± 0.0039
10 | GGAGAGGAUACUCAUACAACCUACUACCUCA | 0.149 ± 0.015 | 0.0605 ± 0.024
11 | GGAGAGGAUACUAUUCAACCUACUACCACA | 0.169 ± 0.017 | 0.00331 ± 0.0019
12 | GGAGAGGAUACUAUAGAACCUACUACCUCA | 0.166 ± 0.013 | 0.00475 ± 0.0023
13 | GGAGAGGAUACUAUACAACGUACUACCACA | 0.0287 ± 0.0041 | 0.00287 ± 0.0018
14 | GGAGACCUUACUAUACAACCUACUACCUCCA | 0.133 ± 0.014 | 0.00652 ± 0.0028
15 | GGAGACCAAACUAUACAAGCUACUACCUCA | 0.179 ± 0.025 | 0.00675 ± 0.0052
16 | GGAGACCAUACUAUACAACCUACUACGCUCA | 0.219 ± 0.028 | 0.00458 ± 0.0028
17 | GGAGUGGAUACUAUACAACCUAGUACCUCA | 0.0508 ± 0.0096 | 0.00414 ± 0.0012
18 | GGAGACGAUACCUAUACAACCUACUACCUCA | 0.104 ± 0.025 | 0.0601 ± 0.023
19 | GGAGACGAUACUAUACAUCCUACUUCCUCA | 0.157 ± 0.028 | 0.00415 ± 0.0023
20 | GGAGACGAUACUAUACAACCAACUACCUCA | 0.00952 ± 0.004 | 0.00552 ± 0.0017
21 | GGAGACGAUACUAAACAAGCUACUACCUCA | 0.268 ± 0.016 | 0.00331 ± 0.0031
22 | GGAGACGAUACUAUAUAACCUACUACCUCA | 0.205 ± 0.011 | 0.0091 ± 0.0042
23 | GGAGUGGAUUCUAUACAACCUACUACCUGA | 0.0905 ± 0.012 | 0.00261 ± 0.002
24 | GGAGACCUAUGUAUACAACCUACUACUCUCA | 0.117 ± 0.013 | < 0.0001

Row | Sequence | pre-steady-state target cleavage rate [1] | pre-steady-state target cleavage rate [2]
25 | GGAGACGAUACUAUACAAGCUUCUACCUCA | 0.0442 ± 0.0052 | 0.0034 ± 0.0019
26 | GGAGACGAUACUAUACAACCUACUACCUGA | 0.132 ± 0.02 | 0.0064 ± 0.002
27 | GGAGACCAUACUAUACAACCUACUAACUCA | 0.0993 ± 0.021 | 0.00957 ± 0.0048
28 | GGAGACGAUACUAUACUACCUACUAGCUCA | 0.124 ± 0.018 | 0.00251 ± 0.0018
29 | GGAGACCUAUCUAUACAACCUACUACCGUCA | 0.141 ± 0.019 | 0.00478 ± 0.0036
30 | GGAGACCAUACUAUACAAGCUACUACCUCA | 0.253 ± 0.02 | 0.00377 ± 0.0015
31 | GGAGACGAUACUAUACAACCUCCUACCUCA | 0.041 ± 0.0079 | 0.00579 ± 0.0016
32 | GGAGAGGAUACCUAUACAACCUACUACCUCA | 0.123 ± 0.027 | 0.0826 ± 0.033
33 | GGAGACCUUUCAAUACAACCUACUACCUCA | 0.0649 ± 0.017 | 0.00501 ± 0.0042
34 | GGAGAGGAUACAAUACAACGUACUACCUCA | 0.0139 ± 0.003 | 0.00326 ± 0.002
35 | GGAGACCUUAGUAUACAACCUACUACCUGA | 0.0569 ± 0.0097 | 0.00359 ± 0.0036
36 | GGAGACGAAUGUAUACAACCUACUACCUCA | 0.124 ± 0.011 | 0.00736 ± 0.0043
37 | GGAGUGGAUAGUAUACAACCUACAACCUCA | 0.0845 ± 0.011 | 0.00254 ± 0.0017
38 | GGAGACCAAACUAUACAACCUACUACGUCA | 0.042 ± 0.015 | 0.00503 ± 0.0027
39 | GGAGACCUAAGUAUACAACCUACUACCUCA | 0.0701 ± 0.0097 | 0.00697 ± 0.0037
40 | GGAGUGAAUACUAUACAACCUACUACCUCA | 0.175 ± 0.009 | 0.102 ± 0.037
41 | GGAGACGAUACUAUACAACCUACUUCCUGA | 0.00812 ± 0.005 | 0.00342 ± 0.002
42 | GGAGAGGAUACAAUACAACCUACUAGCUCA | 0.068 ± 0.011 | 0.00253 ± 0.0018
43 | GGAGUGGAUACUAUACAACCUACUACCUCC [g2:g26:cont:t1C] | 0.188 ± 0.0099 | 0.105 ± 0.037
44 | GGAGACCAUACUAUAGCAACCUACUACCUCA | 0.191 ± 0.016 | 0.00736 ± 0.0044
45 | GGAGACCUUACUAUACAACCUACUACCUGA | 0.117 ± 0.016 | 0.00415 ± 0.0019
46 | GGAGUGGAUACAAUACAACCUAGUACCUCA | 0.0718 ± 0.013 | 0.00305 ± 0.0021
47 | GGAGACCAUACUAUAGAACCUACUACCUCA | 0.116 ± 0.016 | 0.00367 ± 0.0017
